The source of these data is PubChem BioAssay (NCI).

About 83,000 compounds went through this panel and 20% of them were active in at least one assay; those are over-represented in the sample as a whole.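 Single-dose data. Exposure time 48 hours. Values below 10 considered active.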 Values without a mark were called inactive. Calls of active or inactive are those of the source.

Among the test systems are NCI-H23 lung; NCI-H226 lung; NCI-H322M lung; HOP-62 NSCLC; NCI-H460 lung; HOP-92 NSCLC; NCI-H522 lung; A549/ATCC NSCLC; 786-0 renal; COLO 205 colon.
Holding throughout (assay): NCI-60 one-dose screen, 48 h (100 = growth as untreated, 0 = no growth, -100 = all killed)
Common to all, as to details: 10 µM

Regarding `O=CNc1c(Cl)cc2c(c1Cl)Cc1cc([N+](=O)[O-])ccc1-2`, the growth in the experiment on NCI-H23 lung was 58.3%; in the experiment with NCI-H226 lung it was 90.1%; in the experiment on NCI-H322M lung, 78%; with HOP-62 NSCLC it was 67.6%; in the experiment with NCI-H460 lung, 31.4%; in the experiment on HOP-92 NSCLC it was 60.6%. Also, the growth in the experiment on NCI-H522 lung was 44.7%; in the experiment with A549/ATCC NSCLC, 38.4%; in the experiment on 786-0 renal, 109%; with COLO 205 colon, 34.4%.

With `O=c1oc2cc(OS(=O)(=O)C3CC3)ccc2c2c1CCCCCC2`, the growth in the experiment on NCI-H23 lung is 70.4%; in the experiment on NCI-H226 lung, 67.2%; in the experiment with NCI-H322M lung, 104%; in the experiment with HOP-62 NSCLC, 83.2%; in the experiment on NCI-H460 lung, 86.2%; with HOP-92 NSCLC, 85.2%. Besides, the growth is 79.2% with NCI-H522 lung, 69.6% with A549/ATCC NSCLC, 93% with 786-0 renal and 40.9% in the experiment with COLO 205 colon.

Consider `NC(=O)C1CCCN(Cc2c[nH]c3ccccc23)C1` (stereo not given), for which the growth in the experiment with NCI-H23 lung is 95.8%; in the experiment with NCI-H226 lung, 84.5%; in the experiment with NCI-H322M lung, 98.5%; in the experiment on HOP-62 NSCLC, 91.1%; in the experiment with NCI-H460 lung, 106%; with HOP-92 NSCLC, 96.2%. The growth in the experiment on NCI-H522 lung is 84.6%; with A549/ATCC NSCLC, 96.4%; in the experiment with 786-0 renal it was 105%; in the experiment on COLO 205 colon it was 104%.

Take `O/N=C1\CCC2CCCCC2C1` (stereo not given): the growth is 103% in the experiment with NCI-H23 lung; 103% with NCI-H226 lung; 106% with NCI-H322M lung; 108% in the experiment on HOP-62 NSCLC; 103% in the experiment on NCI-H460 lung; 82.9% in the experiment with HOP-92 NSCLC. For the same compound, the growth with NCI-H522 lung is 93.4%; with A549/ATCC NSCLC, 96.6%; in the experiment on 786-0 renal it was 105%; in the experiment with COLO 205 colon, 114%.

For `CN(C)c1ccc2c(c1)OC(N)=C(C#N)C2c1ccc2c(c1)CCO2` (stereo not given), the growth was 35.5% in the experiment with NCI-H23 lung; 48.9% in the experiment with NCI-H226 lung; 51.4% in the experiment with NCI-H322M lung; 36.3% with HOP-62 NSCLC; 9.76% (active) with NCI-H460 lung; 58.8% in the experiment on HOP-92 NSCLC. For the same compound, the growth in the experiment with NCI-H522 lung is -6.52% (active); in the experiment on A549/ATCC NSCLC it was 21.9%; in the experiment on 786-0 renal it was 34.8%; with COLO 205 colon, -26% (active).

In the case of `O=C(O)CCCN1C(=O)NC2(C1=O)c1ccccc1-c1ccccc12`, the growth was 93.2% with NCI-H23 lung; 91.1% with NCI-H226 lung; 101% in the experiment with NCI-H322M lung; 102% in the experiment on HOP-62 NSCLC; 105% in the experiment on NCI-H460 lung; 88.5% in the experiment with HOP-92 NSCLC. Further, the growth in the experiment with NCI-H522 lung is 80.4%; in the experiment with A549/ATCC NSCLC, 90.2%; in the experiment on 786-0 renal it was 95.2%; in the experiment with COLO 205 colon, 108%.

For the compound `Cc1ccc2c(c1)-c1cc(C)nn1-c1ccc(C#N)cc1O2`, the growth with NCI-H23 lung is 78.2%; with NCI-H226 lung, 75.4%; in the experiment with NCI-H322M lung it was 81.5%; with HOP-62 NSCLC it was 51.6%; with NCI-H460 lung, 60.5%; with HOP-92 NSCLC, 69.1%. Also, the growth in the experiment on NCI-H522 lung was 15.2%; in the experiment on A549/ATCC NSCLC, 51.6%; in the experiment on 786-0 renal it was 86.4%; in the experiment with COLO 205 colon, 66.3%.

`COc1ccc(S(=O)(=O)Nc2cc(/C=C\c3cc(OC)c(OC)c(OC)c3)ccc2OC)cc1`: the growth in the experiment with NCI-H23 lung was 27.6%; in the experiment with NCI-H226 lung, 11.8%; in the experiment with NCI-H322M lung it was 23.8%; with HOP-62 NSCLC, 48.7%; in the experiment on NCI-H460 lung it was 5.27% (active); in the experiment with HOP-92 NSCLC it was 12.7%. Besides, the growth with NCI-H522 lung is -27.9% (active); in the experiment with A549/ATCC NSCLC, 18%; in the experiment on 786-0 renal it was 19%; with COLO 205 colon, -59.2% (active).

On to `O=C(Nc1ccc(OCc2nnc(-c3ccccc3)o2)c(F)c1)Nc1ccc(Cl)c(Cl)c1`, for which the growth in the experiment with NCI-H23 lung was 53%; in the experiment on NCI-H226 lung, 72.3%; in the experiment on NCI-H322M lung, 62.5%; with HOP-62 NSCLC it was 76.6%; in the experiment with NCI-H460 lung, 36.6%; in the experiment on HOP-92 NSCLC, 55.5%. Also, the growth with NCI-H522 lung was 35%; in the experiment on A549/ATCC NSCLC, 55.5%; in the experiment with 786-0 renal, 82.1%; in the experiment with COLO 205 colon, 58.9%.

Regarding `CCCCc1ccc(NC(=O)N(CCCl)N=O)cc1`, the growth with NCI-H23 lung is 109%; in the experiment on NCI-H226 lung, 91.2%; in the experiment on NCI-H322M lung, 96.8%; in the experiment on HOP-62 NSCLC, 90.8%; in the experiment on NCI-H460 lung, 102%; with HOP-92 NSCLC, 105%. Further, the growth in the experiment with NCI-H522 lung was 97%; with A549/ATCC NSCLC, 102%; in the experiment with 786-0 renal it was 94.2%; in the experiment on COLO 205 colon, 101%.

Take `CCOC(=O)c1sc(NC(=O)c2cc(OC)c(OC)c(OC)c2)nc1C`: the growth was 93.3% in the experiment on NCI-H23 lung; 88.8% with NCI-H226 lung; 161% in the experiment on NCI-H322M lung; 116% with HOP-62 NSCLC; 108% in the experiment with NCI-H460 lung; 46.9% in the experiment with HOP-92 NSCLC. For the same compound, the growth in the experiment on NCI-H522 lung was 67.4%; in the experiment with A549/ATCC NSCLC, 101%; in the experiment on 786-0 renal it was 114%; in the experiment with COLO 205 colon, 122%.

Take `CNCCCNCCCN1C(=O)c2ccc3c4c(ccc(c24)C1=O)C(=O)N(CCCNCc1ccccc1OC)C3=O`: the growth in the experiment with NCI-H23 lung is -31% (active); in the experiment on NCI-H226 lung, 8.88% (active); with NCI-H322M lung, 1.15% (active); in the experiment with HOP-62 NSCLC, 7.81% (active); in the experiment on NCI-H460 lung, -16.6% (active); in the experiment on HOP-92 NSCLC, -32.1% (active). Also, the growth is -52.7% (active) with NCI-H522 lung, 1.84% (active) in the experiment with A549/ATCC NSCLC, 10.4% in the experiment with 786-0 renal and -72.8% (active) with COLO 205 colon.

As to `CCN(CC)CCCOC(=O)Nc1ccccc1Cl`, the growth in the experiment on NCI-H23 lung is 108%; in the experiment with NCI-H226 lung, 108%; with NCI-H322M lung it was 129%; in the experiment on HOP-62 NSCLC it was 112%; in the experiment on NCI-H460 lung it was 115%; in the experiment with HOP-92 NSCLC it was 94.9%. For the same compound, the growth in the experiment with NCI-H522 lung is 102%; with A549/ATCC NSCLC, 107%; in the experiment with 786-0 renal, 98.9%; in the experiment with COLO 205 colon, 118%.

For the compound `COc1ccc(-c2[nH]ncc2/C=C/c2cc(C(F)(F)F)[nH]c(=O)n2)cc1`, the growth is 99.4% with NCI-H23 lung; 96.9% in the experiment with NCI-H226 lung; 98.1% in the experiment with NCI-H322M lung; 96% in the experiment on HOP-62 NSCLC; 110% in the experiment on NCI-H460 lung; 59.3% in the experiment on HOP-92 NSCLC. Also, the growth is 75.7% with NCI-H522 lung, 104% with A549/ATCC NSCLC, 89.8% in the experiment with 786-0 renal and 113% with COLO 205 colon.
